Measles CPE: compounds protecting cells from measles virus cytopathic effect, primary screen, measles RdRp inhibitor project, single point, MLSMR library, absorbance; protection (pct of control), % at 4 µM; 140,000 tested, 1.5% active; Measles virus-infected cells, CPE protection; AID 841, 2007; in the data active = protection mostly above about 24%, no sharp cut-off; inactive = mostly below about 26%
sdo1 growth: growth rescue of sdo1-depleted yeast, primary screen, S. cerevisiae, bone marrow failure model | S. cerevisiae sdo1-depleted JHY4D growth rescue, OD600 30 h; hits give high values; pdr5 snq2 efflux-pump mutant strain | z-score at 10 µM | 140,000 tested, 0.21% active | AID 817, 2007;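 active = z-score above 3 at both the 24 hr and the 30 hr optical density reads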;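 also: z-score against mean and SD of all compound wells on the same plate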
Phagocytosis inh: inhibitors of macrophage phagocytosis, primary screen, imaging, J774A.1 cells, IgG beads | J774A.1 macrophage IgG-bead phagocytosis | inhibition, % at 5 µM | 110,000 tested, 0.07% active | AID 1029, 2008;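 active = inhibition above the mean of the plate negative controls plus 5 SD, cut at about 13% in these data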;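 also: phagocytic index as fraction of beads internalized from green versus red external bead signal; plate controls were DMSO negative control for no effect and cytochalasin-D positive control for full effect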
SDO1 rescue DR: SDO1-depleted yeast growth rescue, concentration-response, diseases of bone marrow failure, JHY4D, OD600; OD recovery (test concentration not listed); 440 tested, 44% active; shares compounds with sdo1 growth; S. cerevisiae JHY4D (SDO1-depleted) growth rescue, 30 h; hits give high values; efflux-deficient strain, SNQ2 and PDR5 mutated;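 active = yeast growth recovered at 30 hours, either rising with dose fitted slope above 0.001 or with average optical density gain above 0.07, some results past the limit were not filed as active; inactive = growth falling with dose or no effect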;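 also: gain in OD600 from 0 h to 30 h averaged across all seven doses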
* marks the source's active call; other numbers are inactive results; · = no result shown. Only some compounds are listed: those with a hit (about 1.8% of all), similar ones and a draw of the others.

SMILES | Measles CPE | sdo1 growth | Phagocytosis inh | SDO1 rescue DR
c1cnc(N2CCSCC2)nc1 | 6.0 | 8.91* | -0.6 | 0.0519
CN(C)S(=O)(=O)N(CC(=O)N(Cc1ccccc1)Cc1ccccc1)c1ccccc1 | 16.0 | -1.66 | -3.5 | ·
CC(=O)N(c1c(C)n(C)n(-c2ccccc2)c1=O)C1(C(=O)NC2CCCC2)CCCCC1 | 0.7 | 10.8* | -2.5 | 0.0636*
CC(=O)c1ccc(NC(=O)c2ccc(COc3ccccc3[N+](=O)[O-])o2)cc1 | 10.2 | 1.89 | -6.6 | 0.0965*
CCOC(=O)c1[nH]c(COC(=O)C2CC(=O)N(Cc3ccccc3)C2)c(C(=O)OCC)c1C (configuration not stated) | 4.6 | 4.6* | 3.9 | 0.0462
CCOC(=O)C(O)(NC(=O)c1cccnc1)C(F)(F)F (configuration not stated) | 4.5 | 8.05* | 0.6 | 0.0927*
Cc1cc(NS(=O)(=O)N(C)C)ccc1C(C)C | 4.0 | -0.24 | · | ·
O=C(C1CC(c2ccccc2O)=NO1)N1CCCCC1 (configuration not stated) | 5.6 | 2.12 | -1.1 | ·
Cc1cc(-c2ccccc2)n2nc(C)c(C#N)c2n1 | 24.1 | 12.3* | 4.0 | 0.067
CCOc1ccc(NC(=O)CSc2nnc(COc3c(C)cccc3C)o2)cc1 | 10.7 | -0.13 | -0.5 | ·
O=C(Nc1ccccc1)c1cccc(-c2nnc(-c3ccccc3)o2)c1 | 9.1 | 0.14 | 0.3 | ·
CC(OC(=O)CN1C(=O)NC(C)(C)C1=O)C(=O)c1ccccc1 (configuration not stated) | 14.4 | -0.24 | -0.5 | ·
Nc1ccc(-n2nncc2-c2ccc(Cl)cc2)cc1 | 9.4 | 12.7* | -2.0 | 0.0438
COc1ccc(S(=O)(=O)N2CCCC(C(=O)O)C2)cc1 (configuration not stated) | 5.5 | 2.1 | · | 0.0457
Cc1ccccc1OCCCC(=O)Nc1nccs1 | 2.3 | -0.34 | -0.7 | ·
O=C(NN=C1CCCC1)c1ccn[nH]1 | 4.7 | -0.14 | 21.9 | ·
CC1(C)C(=O)OC(c2ccccc2)C2(CCCC2)C1=O (configuration not stated) | 18.3 | 3.24* | 1.5 | 0.061
Cn1cc(Br)c(C(=O)Nc2sc3c(c2C(N)=O)CCC3)n1 | 9.0 | 0.29 | · | ·
CC(C)CCn1nnnc1C(c1ccc(F)cc1)N1CCC(C(N)=O)CC1 (configuration not stated) | 29.0 | 3.52* | -0.5 | 0.0622
CC(=O)c1cccc(N/C=C\c2nnnn2-c2ccc(F)cc2)c1 | 4.3 | 0.13 | -5.8 | ·
Cc1cccc(C2CC(c3ccccc3)Nc3nc(N)nn32)c1 (configuration not stated) | 9.5 | 0.68 | -0.1 | ·
COC(=O)c1[nH]c2ccccc2c1NC(=O)Oc1ccccc1 | 22.7 | -1.02 | -0.6 | ·
COc1ccc(CCNC(=O)c2c(C)noc2C)cc1 | 12.4 | 0.62 | -1.4 | ·
O=C(O[C@@H]1OC2COC(=O)c3cc(O)c(O)c(O)c3-c3c(cc(O)c(O)c3O)C(=O)O[C@@H]([C@H]1O)[C@@H]2O)c1cc(O)c(O)c(O)c1 | 5.3 | -0.07 | · | ·
COc1cc(CN2CCN(c3ccc(C)cc3)CC2)cc([N+](=O)[O-])c1O | 25.0 | -0.37 | -0.2 | ·
SMILES | Measles CPE | sdo1 growth | Phagocytosis inh | SDO1 rescue DR
Cc1nn(C)c(C)c1S(=O)(=O)N1CCCC(C(=O)NC2CCCCCC2)C1 (configuration not stated) | 37.1 | 2.38 | -0.5 | 0.0833*
Cc1cc(C)nc(SCC(=O)Nc2ncc(Cc3cccc(Cl)c3)s2)n1 | 4.5 | 1.25 | -12.3 | 0.0906*
O=C(COC(=O)CC(NC(=O)c1ccccc1Cl)c1ccccc1)Nc1cccc(F)c1 (configuration not stated) | 13.7 | -0.89 | -10.3 | ·
Cc1c(NC(=O)c2cccc(-c3cc4ccccc4oc3=O)c2)cccc1-c1nc2ncccc2o1 | 5.4 | 0.61 | -9.1 | ·
COc1ccc(CNc2nc3nc(C)cc(C)n3n2)cc1 | 8.6 | -0.2 | · | ·
COc1ccc(C2=NC(=O)/C(=C\c3cc(OC)c(OC)c(OC)c3)O2)cc1 | 8.3 | 1.63 | -2.8 | ·
Nc1nc(CN2CCN(c3cccc(Cl)c3)CC2)nc(N2CCCc3ccccc32)n1 | 11.4 | -1.88 | 0.7 | ·
COc1ccccc1-c1cc(C(=O)NCCN2CCOCC2)no1 | 5.2 | 1.46 | -4.1 | 0.0422
COc1cccc(C(=O)Nc2cccc(-c3nnc(-c4ccco4)o3)c2)c1 | 13.7 | 4.68* | 0.6 | 0.0462
CCOC(=O)N1CCN(C(=O)c2cn(CCOC)c(=O)c3c2c2ccccc2n3C)CC1 | 9.3 | 0.39 | -0.2 | ·
COC(=O)COc1ccc2occ(C(C)=O)c2c1 | 2.5 | 3.63* | 1.8 | 0.113*
O=C(Nc1ccc(-c2nc3ccccc3[nH]2)cc1)c1cccc(N2C(=O)CCC2=O)c1 | 5.1 | 1.34 | -5.6 | ·
O=C(NCc1ccccn1)c1cc(-c2ccccc2)nc2ccccc12 | 11.0 | -0.93 | -3.8 | ·
COc1ccc(C(CC(=O)NCCCN2CCOCC2)NS(=O)(=O)c2ccc(C)cc2)cc1 (configuration not stated) | 5.0 | 1.22 | 0.0 | ·
COC(=O)c1ccc(Cn2nc(C)c(Br)c2C)cc1 | 36.5 | -0.23 | -2.3 | ·
Cc1cccc(C)c1NC(=O)C(C)c1ccc(-c2ccccc2)c(F)c1 (configuration not stated) | 4.8 | -1.38 | -0.2 | ·
O=C1CSC(c2ccccn2)N1c1ccccc1 (configuration not stated) | 3.6 | 4.1* | · | 0.0797*
CN(C)c1ccc([C@@H]2[C@@H]([N+](=O)[O-])[C@H]3C=Cc4ccccc4N3[C@H]2C(=O)c2ccc(Cl)cc2)cc1 | 5.5 | -1.36 | -7.0 | ·
CCc1nnc(NC(=O)[C@@H](NC(=O)c2ccc(C(C)(C)C)cc2)C(C)C)s1 | 5.9 | -0.16 | -2.6 | ·
COc1ccccc1N(C)S(=O)(=O)c1ccc(C(=O)OCC(=O)NCc2ccco2)cc1 | 5.9 | -1.01 | -1.6 | ·
CCOC(=O)/C=C1\SCC(=O)N1CC(=O)NC12CC3CC(CC(C3)C1)C2 | 11.5 | 14* | -0.5 | 0.0837*
O=c1oc2cc(OCc3ccc(F)cc3F)ccc2cc1-c1ccc2ccccc2n1 | 20.8 | -0.43 | · | ·
Clc1ccc(Cn2c(-c3cccnc3Cl)nc3ccccc32)c(Cl)c1 | 4.4 | -1.64 | · | ·
COc1ccc(-n2cnnc2SCc2cnc(-c3ccccc3)s2)cc1 | 19.9 | 3.06* | 0.1 | 0.0823
COc1ccc2[nH]cc(C(=O)CN3CCCCC3)c2c1 | 1.0 | -0.07 | 1.9 | ·
SMILES | Measles CPE | sdo1 growth | Phagocytosis inh | SDO1 rescue DR
O=C(Nc1ccc(Cl)cc1)C1CCCN(S(=O)(=O)c2cnc[nH]2)C1 (configuration not stated) | 4.9 | 0.28 | -0.2 | ·
COc1cc(C(=O)NCCc2cn3ccc(C)cc3n2)cc(OC)c1OC | 3.6 | 0.03 | -0.1 | ·
CC(C)CCn1nnnc1C(c1ccccc1)N1CCC(C(N)=O)CC1 (configuration not stated) | 11.8 | -0.23 | · | ·
N#Cc1c(C(F)(F)F)cc(-c2ccccc2)nc1SCC(=O)Nc1sc2c(c1C#N)CCC2 | 5.8 | 1.54 | · | 0.0934*
O=C(Nc1ccccc1)c1cccc(C(F)(F)F)c1 | 12.2 | 1.24 | -4.6 | ·
CCOC(=O)CCN(Cc1sccc1C)S(=O)(=O)c1ccc(F)cc1 | 11.7 | 0.1 | · | ·
CCC(CC)c1nnc(NC(=O)c2cc(-c3ccccc3)nc3ccccc23)s1 | 12.4 | 0.41 | -11.2 | ·
CCOC(=O)c1cc2c(C)n(-c3ccc(C)cc3)c(C)c2ccc1=O | 7.8 | -2.4 | 1.8 | ·
